Screens deposited in PubChem by several laboratories.
Sampled rows, rich in hits. Any-hit rate of the full collection: about 4.1%.
697 NFkB inh: inhibitors of the PMA/ionomycin-induced NF-kB reporter in 697 B cells; AID 435022; 697 B-cell NF-kB luciferase reporter, 16 h; inhibition, % at 4 µM; 330,000 tested, 0.33% active; in the data active = inhibition above about 35%
Mdm2 MdmX PPI: inhibitors of human Mdm2/MdmX interaction. SaOS-2 split-luciferase Mdm2/MdmX complementation, luminescence. inhibition, % at 8 µM. 330,000 tested, 3% active;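 active = inhibition of at least 50% at 8 µM in the primary screen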
Target sequence (O15151 whole entry, looked up): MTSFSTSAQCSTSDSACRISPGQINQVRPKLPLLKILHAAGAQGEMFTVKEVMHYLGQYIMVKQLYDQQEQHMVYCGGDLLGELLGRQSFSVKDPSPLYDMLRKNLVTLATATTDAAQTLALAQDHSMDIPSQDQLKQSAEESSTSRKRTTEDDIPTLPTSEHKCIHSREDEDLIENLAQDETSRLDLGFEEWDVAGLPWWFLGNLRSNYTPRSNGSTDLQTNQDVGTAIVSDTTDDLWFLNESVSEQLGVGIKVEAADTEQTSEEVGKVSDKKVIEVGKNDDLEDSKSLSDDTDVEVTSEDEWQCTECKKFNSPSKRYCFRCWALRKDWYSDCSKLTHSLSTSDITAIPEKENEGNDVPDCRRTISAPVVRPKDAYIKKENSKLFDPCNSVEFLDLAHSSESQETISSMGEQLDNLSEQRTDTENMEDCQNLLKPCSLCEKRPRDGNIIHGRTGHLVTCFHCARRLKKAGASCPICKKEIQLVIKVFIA
Target sequence (Q00987 whole entry, looked up): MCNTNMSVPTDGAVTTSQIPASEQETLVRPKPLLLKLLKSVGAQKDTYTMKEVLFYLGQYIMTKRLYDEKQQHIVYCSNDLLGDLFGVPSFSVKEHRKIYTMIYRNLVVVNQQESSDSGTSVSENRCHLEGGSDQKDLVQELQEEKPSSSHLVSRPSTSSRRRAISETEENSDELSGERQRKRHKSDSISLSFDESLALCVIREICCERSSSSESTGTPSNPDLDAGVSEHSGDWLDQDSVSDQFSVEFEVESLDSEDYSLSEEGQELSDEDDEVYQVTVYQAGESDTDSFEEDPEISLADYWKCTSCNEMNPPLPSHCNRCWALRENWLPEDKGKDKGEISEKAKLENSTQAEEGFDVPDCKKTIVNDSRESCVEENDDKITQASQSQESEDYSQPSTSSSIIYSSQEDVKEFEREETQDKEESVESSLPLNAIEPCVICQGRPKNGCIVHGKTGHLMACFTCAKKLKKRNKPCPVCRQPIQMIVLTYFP
KLF5 inh: kruppel-like factor 5 inhibition. DLD-1 KLF5 promoter-luciferase reporter, luminescence. inhibition, % at 5 µM. 290,000 tested, 0.23% active. AID 1700;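 active = inhibition above a per-plate limit of that plate's mean compound inhibition plus 3 SD, cut at about 60% in these data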;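 also: higher means less KLF5 promoter-driven luciferase light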
Jurkat NFkB inh: lowers PMA/ionomycin-induced NF-kB signal in Jurkat cells | 330,000 tested, 0.53% active | AID 435003 | PMA/ionomycin-induced NF-kB luciferase reporter, luminescence | inhibition, % at 4 µM; in the data active = inhibition above about 50%
aSyn 5UTR inh: 5' untranslated region of α-synuclein, MLPCN primary screen | alpha-synuclein 5'UTR reporter, inhibitor activity | 300,000 tested, 0.82% active | inhibition, % (tested at 7.5 µM) | AID 1813; in the data active = inhibition above about 60%;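 also: H4 neuroglioblastoma cells stably carrying SNCA 5'UTR luciferase fusion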
Gli-Sufu block: Gli-Sufu pathway antagonism; Sufu-KO-LIGHT fibroblasts, Gli luciferase reporter luminescence; inhibition, % at 5 µM; 340,000 tested, 0.74% active; AID 588413;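 active = inhibition above about 55%, limit read from the data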
Mdm2-MdmX conf: confirmation of human Mdm2/MdmX interaction inhibitors; shares compounds with Mdm2 MdmX PPI; Mdm2-MdmX binding, luminescent assay; inhibition, % at 8 µM; 10,000 tested, 55% active; AID 489028; in the data active = inhibition above about 40%
FLuc counter: inhibits full-length luciferase, flagging false Mdm2/MdmX hits | shares compounds with Mdm2 MdmX PPI | SaOS-2 full-length luciferase counterscreen, luminescence | AID 504607 | inhibition, % at 8 µM | 6,200 tested, 77% active;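 active = mean inhibition at 8 µM reaching about 37%, which flags the compound as non-specific, limit read from the data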;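 also: p53-null SaOS-2 cells with luciferase driven by a doxycycline-inducible promoter; compound on cells about two nights before reading with doxycycline added after day one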
Numbers stand for hits; - = inactive; . = no result given.

SMILES	697 NFkB inh	Mdm2 MdmX PPI	KLF5 inh	Jurkat NFkB inh	aSyn 5UTR inh	Gli-Sufu block	Mdm2-MdmX conf	FLuc counter
CCCn1nc(C(=O)N(C)CC(=O)Nc2ccc(OCC)c(OCC)c2)c2ccccc2c1=O	-	-	.	-	.	-	.	.
Cc1ccc(OCC(O)Cn2c(=N)n(Cc3ccccc3)c3ccccc32)cc1 (stereo not given)	-	67	-	-	-	-	52	49
C/C(=N\NC(=O)c1cccc(N/N=C(\C)c2ccc([N+](=O)[O-])cc2)c1)c1ccc([N+](=O)[O-])cc1	-	69	-	-	-	-	-	.
CCCCCCc1cc2cc(S(=O)(=O)c3ccc(Cl)cc3)c(=O)oc2cc1O	-	75	-	-	-	-	-	.
CCOc1ccc2nc(C)cc(Nc3ccc(N4CCOCC4)cc3)c2c1	-	-	-	-	-	.	-	.
O=C(CCl)N(C1CCCC1)C1CCS(=O)(=O)C1 (stereo not given)	-	87	-	-	-	-	72	55
COc1cc(C#Cc2c(-c3cncn3C)n(C)c3ccc(-c4cc(OC)c(OC)c(OC)c4)cc23)cc(OC)c1	-	96	.	-	.	-	51	62
COc1ccc(C(=O)CC(=O)c2ccccc2O)cc1	-	-	-	-	-	-	.	.
COc1cc(OC)cc(-c2nnc(NC(=O)CCS(=O)(=O)c3ccc(C)cc3)o2)c1	-	51.0	.	-	-	-	60.6	72.3
Nc1ccc(-c2nc3ccc(N)cc3o2)cc1	-	-	-	-	-	-	.	.
Oc1[nH]c2c(Cl)cc(Cl)cc2c1N=NC(=S)NCC1CCCO1 (stereo not given)	-	97.6	-	-	79.3	-	45.4	49.6
O=[N+]([O-])c1cccnc1N1CCC(c2cc(-c3ccc(Cl)cc3)n[nH]2)CC1	-	54	-	-	-	-	-	.
COCC(=O)N1CCC(n2nccc2NC(=O)c2ccccc2OC)CC1	-	-	-	-	-	-	.	.
O=C(N/N=C/c1ccc(F)cc1)c1sccc1OCc1ccc(F)cc1	-	-	-	-	-	-	.	.
Nc1[nH]n(-c2ccccc2)c(=O)c1N=Nc1ccc2c(c1)OCO2	-	-	-	-	-	-	.	.
CCOC(=O)N1CCN(c2ncnc3c2cnn3-c2ccc(OC)cc2)CC1	.	.	-	.	-	-	.	.
CC1Cc2ccccc2N1C(=O)CSc1nc2c(c(=O)n(C)c(=O)n2C)n1Cc1ccccc1 (stereo not given)	-	50.4	-	-	-	-	-	.
CC(=O)c1ccc(Oc2ncnc(N)c2[N+](=O)[O-])cc1	-	60	-	-	-	-	60	45
COc1cccc2[nH]c3c(N4CCc5ccccc5C4)ncnc3c12	-	-	-	-	-	-	.	.
CCCCNc1c(-c2ccc(OC)c(SC(C)CC)c2)nc2ccc(Cl)cn12 (stereo not given)	-	-	.	-	.	-	.	.
Cn1nnnc1Sc1ncnc2scc(-c3cccc(S(C)(=O)=O)c3)c12	-	84	.	-	.	-	70	-
Cc1cc(C(=O)c2ccc(Cl)cc2)c(NC(=O)CCl)s1	-	67	-	-	-	-	-	.
CN1/C(=C/c2cccc[n+]2CCO)Sc2ccccc21	-	-	-	-	-	-	.	.
COc1ccc(C(C(=O)NCc2ccc(F)cc2)N(C(=O)c2csnn2)C2CC2)cc1 (stereo not given)	-	-	-	-	-	-	.	.
Cc1ccc(-c2cc(-c3ccccc3Cl)c(C#N)c(N)n2)o1	-	-	-	-	-	-	.	.
SMILES	697 NFkB inh	Mdm2 MdmX PPI	KLF5 inh	Jurkat NFkB inh	aSyn 5UTR inh	Gli-Sufu block	Mdm2-MdmX conf	FLuc counter
N#Cc1c2ccc(OCC(=O)NCc3ccco3)cc2n2ccccc12	-	-	-	-	-	-	.	.
N#C/C(=C\c1ccc(Cl)c([N+](=O)[O-])c1)c1ccccn1	-	87	-	-	-	-	-	.
CCC/C(=C1/c2ccccc2C(=O)N1c1ccccc1)c1ccc2[nH]ccc2c1	-	59	.	-	.	-	52	45
CCCCN1C(=O)CCC(C(=O)O)C1c1ccc([N+](=O)[O-])cc1 (stereo not given)	-	-	-	-	-	-	.	.
CCOC(=O)c1c(-c2ccccc2)oc2ccc(OC(C)C(=O)O)cc12 (stereo not given)	-	-	-	-	-	-	.	.
Cc1c(C(=O)NNC(=S)Nc2ccc(S(N)(=O)=O)cc2)oc2ccccc12	-	-	-	-	-	-	.	.
CCCn1c(SCC(=O)N(C)CC(=O)Nc2ccc(C)cc2)n[nH]c1=O	-	-	.	-	.	-	.	.
Cc1cc(C)c(Cn2c(=O)n(CCCC(=O)NCc3ccco3)c(=O)c3sccc32)c(C)c1	-	51	-	-	-	-	40	80
CCn1c2ccccc2c2cc(NS(=O)(=O)c3ccccc3C)ccc21	-	63	-	-	-	-	47	67
Cc1cccc(N(C(=O)CCC(=O)Nc2cc(C)on2)C(C(=O)NC2CCCC2)c2ccccc2)c1 (stereo not given)	-	-	-	-	-	-	.	.
COc1cc(NC(=O)c2cc3c(=O)n(C)c4ccccc4c3n2C)cc(OC)c1OC	-	-	-	-	-	-	.	.
O=C1c2cccnc2C(=O)N1Cc1ccc(S(=O)(=O)N2CCOc3ccccc32)cc1	-	-	-	-	-	-	.	.
CCS(=O)(=O)c1nnnn1-c1ccccc1S(C)(=O)=O	-	60.2	-	-	-	.	63.1	-
CCCn1c(N2CCC(Cc3ccccc3)CC2)nc2c1c(=O)[nH]c(=O)n2C	-	-	-	-	-	-	.	.
O=C(c1c(F)cccc1F)N1CCC(O)(c2ccc(F)cc2)CC1	-	-	-	-	-	-	.	.
Cc1ccc(Cl)cc1N1CCN(Cc2nc3c(c(=O)[nH]c(=O)n3C)n2CCc2ccccc2)CC1	-	63.6	-	-	-	-	-	.
CCc1cc(C(=O)N2CCCC(Nc3ccc(F)c(F)c3)C2)n(C)n1 (stereo not given)	-	-	-	-	-	-	.	.
CCOc1ccc(C2/C(=C(\O)c3cccc(OC)c3)C(=O)C(=O)N2c2ccccn2)cc1OC (stereo not given)	-	-	-	-	-	-	.	.
Clc1ccc2oc3c(Cl)ncnc3c2c1	-	71	-	-	-	-	-	.
CC(=O)c1ccc(N2CCN(c3ccc4cc(S(=O)(=O)N5CCC(C)CC5)ccc4n3)CC2)cc1	-	61	-	-	-	-	-	.
CC(C)=CCC12Oc3cc(O)ccc3C1(O)Oc1cc(O)c([C@H]3C=C(C)CC(c4ccc(O)cc4O)[C@H]3C(=O)c3ccc(O)cc3O)c(O)c1C2=O (stereo not given in full)	-	68	.	-	-	-	-	.
Cc1ccc(S(=O)(=O)N2CCN(C(=O)COC(=O)CCOc3ccccc3)CC2)c(C)c1	-	-	.	-	.	-	.	.
COc1ccc(CCNC(=O)C(=O)NCC2CCCN2S(=O)(=O)c2ccccc2)cc1OC (stereo not given)	-	52	.	-	-	-	-	.
Cc1ccc(N/N=C(\C#N)C(=N)N2CCOCC2)cc1	-	-	-	-	-	-	.	.
COc1ccc(C(=O)Nc2ccc(NC(=O)c3ccccn3)cn2)cc1	-	-	-	-	-	-	.	.
